# Only some compounds are listed: those with a hit (about 1.1% of all), similar ones and a draw of the others.
# mIDH1 inhibitor: blocks human mutant IDH1 R132H enzyme; O75874; IDH1-R132H enzyme, NADPH consumption, diaphorase/resazurin fluorescence; Potency, µM (titrated, usually from 76.6 µM), usual class: inhibitors; 0.093% of 390,000 active; also: nearly all actives have a fitted effect of over 65% in size
#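 IDH1-R132H (0.5 ug/mL) preincubated 30 min with compound, then NADPH (0.016 mM) and alpha-KG (2 mM) added; 80 min at RT, pH 7.5. Remaining NADPH coupled via diaphorase/resazurin to fluorescence (540/590 nm); concentration-response curves normalized to no-enzyme control.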
# TrxR1 inh: rat TrxR1 inhibition; recombinant rTrxR1, NADPH fluorescence consumption, selenite substrate; Potency, µM (top dose mostly 114 µM), usual class: inhibitors; 1% of 390,000 active; also: nearly all actives have a fitted effect of over 65% in size
# Target sequence (O89049 whole entry, looked up): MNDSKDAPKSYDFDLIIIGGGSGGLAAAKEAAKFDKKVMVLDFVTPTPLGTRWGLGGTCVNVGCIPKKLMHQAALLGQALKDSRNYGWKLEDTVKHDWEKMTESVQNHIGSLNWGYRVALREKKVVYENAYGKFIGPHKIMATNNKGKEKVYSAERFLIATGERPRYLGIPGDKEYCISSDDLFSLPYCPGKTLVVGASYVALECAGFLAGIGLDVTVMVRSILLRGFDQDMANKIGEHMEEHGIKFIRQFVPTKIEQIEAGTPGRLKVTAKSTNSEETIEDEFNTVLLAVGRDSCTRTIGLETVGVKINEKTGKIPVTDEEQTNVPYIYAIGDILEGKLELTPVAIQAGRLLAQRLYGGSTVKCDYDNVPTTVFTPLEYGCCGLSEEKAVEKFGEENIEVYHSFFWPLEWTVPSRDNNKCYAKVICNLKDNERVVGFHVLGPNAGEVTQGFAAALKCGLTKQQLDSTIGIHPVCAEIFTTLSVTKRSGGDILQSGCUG
#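 Rat TrxR1 (90 nM in the dispensed reagent) was pre-reduced with 400 uM NADPH for 5 min at room temperature, then incubated with compound for 15 min. After 400 uM selenite was added, NADPH fluorescence (Ex 340/Em 450 nm) was followed for 8 min.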
# TrxR1 substrate: is turned over as a substrate by rat TrxR1 | O89049 | AID 588456 | Potency, µM (doses to about 114 µM) | 0.01% of 390,000 active | purified TrxR1 substrate turnover, NADPH consumption readout; also: nearly all actives have a fitted effect of over 50% in size
#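 Rat TrxR1, dispensed at 90 nM, was prereduced with 400 uM NADPH (final) for 5 min at ~22 deg C, then incubated with compound 15 min before 400 uM selenite. A first-read NADPH fluorescence drop versus no-compound background flagged substrates.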
# Eya2 phos inh: inhibitors of human Eya2 phosphatase activity; O00167; recombinant Eya2, OMFP fluorescence dephosphorylation (OMFP is methylfluorescein phosphate); Potency, µM (highest dose often 76.9 µM), actives largely listed as inhibitors; 0.006% of 330,000 active
#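 Eya2 (0.2 uM) preincubated 10 min at ambient with compound, then OMFP substrate added at 50 uM; 10 min reaction in 50 mM HEPES pH 7.5, 50 mM NaCl, 5 uM MgCl2, 0.05% BSA, 1 mM DTT. Fluorescence read at Ex 485/Em 525 nm.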
# RGS4 inhibitor: blocks human RGS4-accelerated GTP hydrolysis; Transcreener GDP fluorescence polarization, RGS4-accelerated GTP hydrolysis; P49798; 0.039% of 390,000 active; Potency, µM (highest dose often 114 µM), hits mostly inhibitors; also: nearly all actives have a fitted effect of over 75% in size
#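 MLSMR compounds (23 nl, pin-transferred) preincubated 10 min at room temperature with a 500nM (2x) first reagent, then RGS4 at 900nM (2x) plus Transcreener GDP mix added; fluorescence polarization (620/688 nm) read before and after 90 min at 30 °C.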
# IDH1 autofl: interferes with resorufin fluorescence in IDH1 counter-screen. shares compounds with mIDH1 inhibitor. Resorufin detection reagent fluorescence interference, cell-free. inhibition of signal, % at 51.2 µM. 750 tested, under 10 active
# WT IDH1 inh: inhibits human wild-type IDH1, mutant selectivity check; Potency, µM (titrated, usually from 115 µM), hits mostly inhibitors; 9% of 750 active; shares compounds with mIDH1 inhibitor; WT IDH1 enzyme, NADPH diaphorase/resazurin fluorescence; also: nearly all actives have a fitted effect of over 55% in size
# mIDH1 confirm: mutant IDH1 (human) inhibition, confirmed | AID 624002 | IDH1 R132H enzyme, NADPH diaphorase/resazurin fluorescence | shares compounds with mIDH1 inhibitor | 83% of 750 active | Potency, µM (series often up to 76.6 µM), most hits filed as inhibitors; also: nearly all actives have a fitted effect of over 50% in size
# A number is an active result; n = inactive; u = inconclusive; x = not tested or not shown; [ ] = dose if it differs, or a comment. Calls follow the shape of the dose curve; as a rule, active = well fitted curve in the direction sought with a large enough effect; inconclusive = small, poorly fitted or top-dose-only effect, or another doubt; inactive = no such curve, though single readings can be large; an effect the other way counts as inactive or inconclusive.
SMILES,mIDH1 inhibitor,TrxR1 inh,TrxR1 substrate,Eya2 phos inh,RGS4 inhibitor,IDH1 autofl,WT IDH1 inh,mIDH1 confirm
CC(=O)NC(c1ccc(C(C)C)cc1)c1ccc2cccnc2c1O (stereo unspecified),n,n,n,n,n,x,x,x
NNC(=O)CSc1c(-c2ccccc2)c2cc(Cl)ccc2[nH]c1=O,u,n,n,n,n,n,n,n
CC1(C)CC(=O)C2=C(C1)N1C(=C(C#N)C2c2ccccc2Cl)N=C(N)c2ccccc21 (stereo unspecified),u,n,n,n,n,n,n,16µM
COc1ccc(NC(=O)CCS(=O)(=O)c2nc(-c3ccc4c(c3)OCO4)cc(C(F)(F)F)n2)cc1,n,u,n,x,n,x,x,x
O=C(O)c1cc(NS(=O)(=O)c2cccc3ccccc23)ccc1O,n,n,n,n,n,x,x,x
CN(C)c1ccc(C(=O)Oc2cc(O/N=[N+](\[O-])N(C)C)c([N+](=O)[O-])cc2[N+](=O)[O-])cc1,x,n,n,x,x,x,x,x
Cc1ccc(N(C(=O)c2nsc(Cl)c2Cl)C(C(=O)NC2CCCC2)c2ccc(O)cc2)cc1C (stereo unspecified),u,n,n,n,n,n,n,14µM
CC(C)OC(=O)CSc1nc(N2CCOCC2)c2c(c1C#N)CC(C)(C)OC2,u,n,n,n,n,n,n,35.5µM
CN1CCN(C(c2ccccn2)c2cc(Cl)c3cccnc3c2O)CC1 (stereo unspecified),n,u,n,n,u,x,x,x
Cc1ccccc1Nc1nc(N)nc(COC(=O)CCS(=O)(=O)c2ccccc2)n1,n,n,n,n,n,x,x,x
O=C(O)COc1ccccc1/C=N/NC(=O)c1ccc2c(c1)OCCO2,n,n,n,n,n,x,x,x
CCOc1ccccc1N(C(=O)c1snc(C(N)=O)c1N)C(C(=O)NC1CCCC1)c1cccs1 (stereo unspecified),u,n,n,n,n,n,n,u
COc1cccc(NS(=O)(=O)c2ccc(NC(C)=O)cc2)c1,n,n,n,n,n,x,x,x
Cc1nnc(SCC(=O)NCc2ccco2)n1-c1ccccc1,n,n,n,n,n,x,x,x
O=C(O)c1ccc2c(c1)C1C=CCC1C(c1ccncc1)N2 (stereo unspecified),n,n,n,n,n,x,x,x
CCOC(=O)c1c(NC(=O)CN2CCOCC2)sc2c1CCCC2,26µM,n,n,n[15.4 µM],n,n,n,20µM
COc1ccc(-c2sc(Nc3ccc(F)c(F)c3F)nc2CCC(=O)NN)cc1,29µM,n,n,n,n,n,n,28µM
CC1(C)Cc2c(C#N)c(N3CCCC3)nc(-c3ccco3)c2CO1,x,x,x,n,x,x,x,x
COc1ccc(-n2cc(-c3ccccc3)c3c(NC4CCCC4)ncnc32)cc1,31.6µM,n,n,x,n,n,n,14.1µM
Cc1ccc(NC2c3ncccc3C(=O)N2Cc2cccs2)cc1 (stereo unspecified),52.1µM,n,n,n,n,n,n,n
COC(=O)[C@@]12CCCCN1[C@H](c1ccc(-c3ccc(F)cc3)c(OC)c1)[C@@H]1C(=O)N(C)C(=O)[C@@H]12,39.8µM,n,n,n,n,n,n,6.31µM
CCOCCCN1C(=O)c2[nH]nc(-c3ccccc3O)c2C1c1ccc(CC)cc1 (stereo unspecified),u,n,n,x,n,n,n,u
CCOC(=O)c1c(NC(=O)CN2CCCCC2)sc2c1CCN(C(=O)OCC)C2,12µM,n,n,n,n,n,n,6.3µM
CSC1=C(C#N)C(c2ccccc2C)C(C#N)=C(N)N1 (stereo unspecified),u,50.1µM,n,n,n,n,n,44.7µM
COc1ccc(-c2csc3nc(C)nc(N4CCCCC4)c23)cc1OC,u,n,n,n,n,n,n,31.6µM
